In the library only some 11% were active in any assay of this set; here they are far more common.
Pf growth 96h = P. falciparum growth inhibition at 96 hours. AID 504834. Potency, µM (titrated, usually from 28.7 µM), inactives show at the top dose activity change, negative = inhibition, usual class: inhibitors. 6.9% of 320,000 active. P. falciparum luciferase reporter growth, 96 h
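Readout is luminescence from an integrated firefly luciferase in P. falciparum. Red cells, 2% hematocrit and 0.05% parasitemia final, were cultured with compound through two parasite generations (96 hours) at 37 C, 5% CO2.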
HCV inhibitor = HCV inhibition; Huh7.5.1 HCVcc-Cre infection, luciferase reporter, 44 h; Potency, µM (top dose mostly 41.8 µM), for inactives: at the top dose activity change, negative = inhibition, most hits filed as inhibitors; 3.4% of 340,000 active; AID 651820
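A cell-based infection assay in which seeded cells (1,000 per well) receive test compound after 4 h, are inoculated with HCVcc-Cre at approximately 0.5 moi, and are incubated 44 h before luminescence detection.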
Pf growth 48h = inhibits P. falciparum growth in the first generation, 48 h; P. falciparum luciferase growth in erythrocytes, 48 h; Potency, µM (doses to about 28.7 µM), without a hit: at the top dose activity change, negative = inhibition, most hits filed as inhibitors; 5.9% of 310,000 active
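Luciferase-expressing P. falciparum in infected erythrocytes (2% hematocrit, 0.1% parasitemia final) in RPMI 1640/0.5% Albumax were exposed to compound for 48 hours at 37 C, 5% CO2; growth read as luminescence.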
AMA1 RON2 block = inhibitors of Plasmodium falciparum AMA1-RON2 interaction; AlphaScreen AMA1-biotinylated RON2 peptide binding; 0.2% of 360,000 active; Potency, µM (titrated, usually from 58.2 µM), inactives show at the top dose activity change, negative = inhibition, actives largely listed as inhibitors;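 also: 0% = vehicle wells and -100% = peptide control; nearly all actives have a fitted effect of over 45% in size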
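AMA1 (3D7) with his tag at 25 nM final met compounds first, then biotinylated RON2 peptide at 25 nM; detection used donor plus acceptor beads, 10 µg/mL apiece, read by AlphaScreen after 30 min at room temperature.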
Numbers without * were called inactive; i = inactive; ? = inconclusive; . = no result shown; [ ] = dose if it differs, or a comment. Calls follow the shape of the dose curve; as a rule, active = well fitted curve in the direction sought with a large enough effect; inconclusive = small, poorly fitted or top-dose-only effect, or another doubt; inactive = no such curve, though single readings can be large; an effect the other way counts as inactive or inconclusive. Unless noted, % is scaled to controls: 0 for no effect and ±100 for the full control effect; potency is read from the fitted curve at half-maximal effect.

SMILES | Pf growth 96h | HCV inhibitor | Pf growth 48h | AMA1 RON2 block
Cc1nn(C)c(C)c1S(=O)(=O)N(CC(=O)Nc1ccccn1)c1ccc(C(C)C)cc1 | ? | ? | 3% | -4%
Oc1c(C(Nc2cccc(C(F)(F)F)c2)c2ccncc2)ccc2cccnc12 (stereo not given) | ? | 6.3µM* | 1.9µM* | -24%
C[C@@H]1CN([C@H](C)CO)C(=O)CCCn2nncc2CO[C@H]1CN(C)C(=O)c1ccccc1 | . | . | . | 7%
C[C@H](CO)N1C[C@H](C)[C@H](CN(C)C(=O)Cc2ccncc2)Oc2ncc(Br)cc2C1=O | . | . | . | 13%
CCOC(=O)NC(O)C(=O)c1cccs1 (stereo not given) | 5.2µM* | 16% | 8% | 19%
N/C(=N\OC(=O)Nc1ccccc1)c1ncc([N+](=O)[O-])s1 | ? | 13µM* | ? | 3%
O=S(=O)(Nc1nc2ccccc2nc1Nc1cccc(S(=O)(=O)N2CCCCC2)c1)c1ccccc1 | 2.1µM* | ? | 8.3µM* | 0%
Cc1cc(NC(=O)c2cc(-c3cccc(OCC(C)C)c3)nc3ccccc23)no1 | 2.3µM* | 13µM* | ? | 0%
CCCCn1c(=O)[nH]c(=O)c2c1nc(Cn1ncc(Cl)c(Cl)c1=O)n2CCC | ? | 10µM* | ? | -12%
Cc1ccc(NC(NC(=O)OCCn2c([N+](=O)[O-])cnc2C)C(Cl)(Cl)Cl)cc1 (stereo not given) | ? | 14% | 5.2µM* | .
C#Cc1ccc([C@H]2C=C(C(=O)N3CCN(Cc4ccccc4)CC3)O[C@@H](OCC)[C@@H]2CCCO)cc1 | 10µM* | -8% | ? | -2%
CC(C)(C)c1cc(C(F)(F)F)n2ncc(-c3ccccc3)c2n1 | ? | ? | 36%[5.75 µM] | -14%
COc1ccc(N(C(=O)Cc2cccs2)C(C(=O)NC2CCCC2)c2ccncc2)cc1 (stereo not given) | -2% | 14% | 4% | 17%
Cc1cc(O)c(CN(C)C)c2c1C(=O)/C(=C/c1ccco1)O2 | 5.2µM* | 11% | 6.6µM* | 6%
Cc1ccc(/C=C/c2onc(C)c2S(=O)(=O)N2CCC(C(=O)N3CCCCC3)CC2)cc1 | -13% | 8% | ? | -8%
CCc1nc2ccccc2c(C(=O)OCC(=O)Nc2cccc(S(=O)(=O)NC3=NCCCCC3)c2)c1C | -17% | 8.9µM* | ? | 16%
COc1ccc([N+](=O)[O-])cc1NC1CCCCC1 | 93% | 11µM* | ? | 17%
Cc1ccc(NC(=O)CN(C)C(=O)c2cccc(S(=O)(=O)NCc3ccco3)c2)cc1 | 9.3µM* | -6% | -6% | -3%
CCN(CC)CCOCCOC(=O)C(CC)(CC)c1ccccc1 (tested in a mixture with another compound) | 6.7µM* | . | 19µM* | .
COC(=O)c1ccc(NC(=O)C(=O)N2CCN(C(=S)Nc3cccc(C)c3C)CC2)cc1 | 0.47µM* | -20% | 3% | -7%
CCOC(=O)C1CCN(C(=O)c2cc3c(-c4ccc(OC)c(OC)c4)nn(C)c3s2)CC1 | ? | -15% | . | 2%
CC(=O)n1c(Cl)c(NC(=O)CCl)c2ccccc21 | 2.1µM* | 14µM* | . | -1%
COc1ccccc1CN1CCC(CNS(=O)(=O)c2cc(-c3onc(C)c3C)ccc2OC)CC1 | ? | 10µM* | 12µM* | -10%
CC1Cc2ccccc2N1C(=O)CNc1ccccc1N1CCCCC1 (stereo not given) | 13µM* | 1% | ? | ?
ClC1(CNc2ccccc2)CCN(Cc2ccccc2)CC1 | . | -5% | . | -24%
SMILES | Pf growth 96h | HCV inhibitor | Pf growth 48h | AMA1 RON2 block
CC(=O)c1ccc(S(=O)(=O)NCC(=O)N2CCN(C/C=C/c3ccccc3)CC2)cc1 | 12µM* | -7% | 12µM* | 28%[11.6 µM]
O=c1c2ccccc2c(C=NC2CCN(Cc3ccccc3)CC2)c(O)n1Cc1ccc2c(c1)OCO2 | ? | . | 4.7µM* | .
COc1cc(C(=O)Oc2ccccc2/C=N/NC(=O)c2ccc(Cl)cc2Cl)cc(OC)c1OC | ? | ? | 6.6µM* | -13%
Cc1nn(Cc2ccccc2)c(C)c1NC(=O)CSc1nc2c(c(C(F)(F)F)n1)CCc1ccccc1-2 | 8.3µM* | ? | 5.2µM* | 0%
CC(=O)c1ccc(-c2ccc([C@H]3[C@@H]4C=CCC[C@@]4(C)C(=O)N3Cc3ccccc3)c(F)c2)cc1 | ? | ? | 12µM* | -5%
CCn1c2ccccc2c2nc3cc(S(=O)(=O)N4CCOCC4)ccc3nc21 | -78% | 10µM* | . | 10%
COCCCN1C(=O)C(=O)/C(=C(/O)c2ccc(S(=O)(=O)N3CCOCC3)cc2)C1c1ccc(OC)cc1 (stereo not given) | 15% | 22% | -2% | -8%
Cc1c(NS(=O)(=O)c2cc(C(=O)N(C)Cc3ccccc3)ccc2Cl)c(=O)n(-c2ccccc2)n1C | . | -4% | . | -1%
CC(C)C1C(c2ccccc2)NC(c2ccccc2)CC1(O)c1ccc(F)cc1 (stereo not given) | ? | ? | 4.1µM* | -3%
COc1cc(/C=N/Nc2nc(C)cc(C)n2)ccc1O | . | . | . | 121%
O=C(Nc1ccc(NC(=O)c2cc3ccccc3o2)cc1)c1ccc2c(c1)OCCO2 | i | ? | ? | -4%
COc1nc(NCC(C)C)nc(Oc2ccc(OCc3ccccc3)nn2)n1 | 3% | -9% | 0.37µM* | -11%
CCN1CCN(CCCNC(=O)c2ccc3c(=O)n(CCc4ccccc4)c(=O)[nH]c3c2)CC1 | ? | 10µM* | ? | -8%
O=C(N/N=C/c1c(O)n(-c2ccccc2Cl)c(=O)c2ccccc12)c1cccnc1 | ? | 4% | ? | 44%
COc1ccc(/C=N\NC(=O)c2cccc(F)c2)cc1COc1ccccc1 | . | -18% | . | 2%
COC(=O)c1ccsc1-n1cc(C#N)c(=O)n(C)c1=O | 56% | ? | 7% | 3%
COc1ccc(CN2CCC(C(=O)Nc3ccc(Oc4ccccc4)nc3)CC2)cc1F | ? | 2.5µM* | ? | 3%
c1ccc(-c2nc3ccccc3c3nc4ccccc4n23)cc1 | -15% | -2% | 13% | 4%
CCCCCCCCC(=O)N1C(C)CCC1C (stereo not given) | . | . | . | 9%
Cc1ccc(C)c(CSc2ncccc2C(=O)O)c1 | 7.4µM* | 19% | 10% | -8%
Cc1cc(NCc2ccccn2)n2nc(C)c(-c3ccccc3)c2n1 | 2.1µM* | 1.6µM* | 1.7µM* | 58%
Cn1nnnc1SCCNCc1ccccc1OCc1ccc(F)cc1 | -7% | -7% | -16% | -4%
COCc1nc(-c2ccc(-c3ccccc3)nc2OC)no1 | ? | 14µM* | 142% | -2%
O=C(NC1CC(=O)N(c2ccc(Cl)cc2)C1)C1CC1 (stereo not given) | 25% | -2%[8.37 µM] | 14% | 16%
c1ccc(-c2csc3ncnc(N4CCOCC4)c23)cc1 | 32% | -4% | -4% | 2%
CCN(c1ccccc1)S(=O)(=O)c1ccc(Cl)nc1 | ? | 2% | 0% | -2%
O=C(NC1CCCCC1)c1cc(-c2ccco2)on1 | 12µM* | 6% | 72% | -8%

Screening results from PubChem.
